The source of these data is PubChem BioAssay AID995 (National Center for Advancing Translational Sciences (NCATS), 2007).

About 710 (0.99%) of roughly 72,000 compounds were called active. Entries that show only a call come without a potency. Roughly 7% stayed inconclusive and do not appear here. This is one part of a sample in which actives are shown more often than they occur. The call rests on the fitted dose curve; in most records, active means well fitted inhibition curve with a large enough effect; inconclusive means small, poorly fitted or top-dose-only effect; inactive means no such curve, though single readings can be large or run the other way.
Potency means the concentration at half of the fitted maximal effect.

The test is described as follows: qHTS Assay for Inhibitors of the ERK Signaling Pathway using a Homogeneous Screening Assay. Further: nearly all actives have a fitted effect of over 55% in size. Conditions: HEK293-V1b, vasopressin-stimulated pERK AlphaScreen; series mostly up to 57.5 µM. The procedure, abridged: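 HEK293 cells stably expressing V1b receptor, preincubated 30 min at 37 °C with compound, then stimulated 5 min with 25 nM vasopressin. Phospho-ERK by AlphaScreen SureFire after 5 h RT; normalized to DMSO and vasopressin; AC50 by Hill fit.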
On to `CCNc1ncc2ncc(=O)n(Cc3cccc(OC)c3)c2n1`, for which the Potency entry is “inactive”.
For `CC(=O)O[C@]1(C(C)=O)CC[C@@H]2[C@@H]3C=C(C)C4=CC(=O)CC[C@@]4(C)[C@H]3CC[C@]21C`, the Potency result is “inactive”.
With `C=CC(=O)c1ccc2ccccc2c1`, the Potency is 10 µM (active).
On to `COC(=O)CC1C(C)(C)C(OC(C)=O)C2CC3=C4CC(=O)OC(c5ccoc5)[C@]4(C)CCC3[C@@]1(C)C2=O` (stereo partly drawn), for which the Potency entry was “inactive”.
For `CC(=O)OC1CCC2(O)CC1(C)CCC1C2CC1(C)C` (stereo not drawn), the Potency entry was “inactive”.
Still for that read-out and setting: for `CCn1c(SCC(=O)Nc2nc3ccc(OC)cc3s2)nnc1-c1ccoc1C` the value was “inactive”.
With `COCCn1c(=O)c(-c2cccc(F)c2)nc2cncnc21`, the Potency entry is “inactive”.
Same read-out and setting: for `COc1ccc(OC)c(NC(=O)CSc2nc3cccnc3n2C)c1` the value was 20 µM (active); for `CC1(C)OC2CC3C4CCC5=CC(=O)CCC5(C)C4(F)C(O)CC3(C)[C@]2(C(=O)CCl)O1` (stereo partly drawn), “inactive”.
As for `Cc1ccc(-c2nn(CC(C)(C)C)c3ncnc(N)c23)cc1`, the Potency is 7.94 µM (active).
On the same count and under the same terms, with `Cn1c(N)c(C(=O)COC(=O)c2cc(C(F)(F)F)nc3c(C(F)(F)F)cccc23)c(=O)n(C)c1=O` the entry was “inactive”; with `Cc1noc(C)c1-c1nc(Nc2ccccc2)c2ccccc2n1`, “inactive”; with `Cc1ccc(NC(=O)c2cccc(N(C)C)c2)cc1NC(=O)c1ccc(O)cc1`, “inactive”.
The same measure, in the same setting: for `CN(C)CCc1c[nH]c2ccc(Cn3cncn3)cc12` the value was “inactive”; for `C=CC(=O)OCCOCCOCCOCCOC(=O)C=C`, “inactive”; for `COC1C[C@@H](O[C@@H]2C(C)C(=O)OC(C)C(C)C(O)C(C)C(=O)[C@@]3(CO3)CC(C)C(OC3OC(C)CC(N(C)C)C3O)C2C)OC(C)[C@@H]1O` (stereo partly drawn), “inactive”.
On to `CC1=C(/C=C/C(C)=C/C=C/C(C)=C/C=C/C=C(C)/C=C/C=C(C)/C=C/C2=C(C)CCCC2(C)C)C(C)(C)CCC1`, for which the Potency result is “inactive”.
On the same count and under the same terms, with `CCCCCn1c(SCCC(C)C)nc2c1c(=O)[nH]c(=O)n2C` the entry was “inactive”; with `O=C(c1ccco1)N1CCC2(CC1)CN(c1ncccn1)C2`, “inactive”; with `FC(F)(F)c1ccccc1-c1cc(NCc2ccccc2)ncn1`, “inactive”.
Same read-out and setting: for `Clc1ccc(C2[C@H]3CN(CC4CCCCC4)[C@H](c4ccccc4)C34CC2(c2cccnc2)C4)cn1` (stereo partly drawn) the value was “inactive”; for `COc1ccccc1N1CCN(CCN2C(=O)c3ccccc3C(C)(C)C2=O)CC1`, “inactive”; for `COCCn1c(=O)c(-c2cc(F)cc(F)c2)nc2cncnc21`, “inactive”.
Consider `C[C@@H]1O[C@@H](OC[C@H]2O[C@@H](Oc3c(-c4cccc(O)c4O)oc4cc(O)cc(O)c4c3=O)[C@H](O)[C@@H](O)[C@@H]2O)[C@H](O)[C@H](O)[C@H]1O`, for which the Potency entry was “inactive”.
As to `C=C(C)C1CC=C(CO)CC1` (stereo not drawn), the Potency entry is “inactive”.
With `O=C(Oc1cc(OC(=O)c2ccccc2)c2c(c1)OC(c1ccc(OC(=O)c3ccccc3)c(OC(=O)c3ccccc3)c1)[C@@H](OC(=O)c1ccccc1)C2)c1ccccc1` (stereo partly drawn), the Potency entry was “inactive”.
Regarding `CC(C)=CCC/C(C)=C/CO/N=C1/C[C@@H](O)[C@@H](O)[C@@H]2[C@@H]3C(=O)N(C(C)(C)C)C(=O)[C@H]3CC[C@H]12`, the activity, negative = inhibition is 7.53% [at 11.5 µM] (inactive).
`N#Cc1cccc(-c2ccc3ncnc(NCc4cccs4)c3c2)c1`: the Potency entry is “inactive”.
Turning to `O=c1c(CCc2ccccc2)nc2cnc(N3CCNCC3)nc2n1Cc1cccs1`, the Potency entry is “inactive”.
On to `Cc1noc(C)c1-c1nccc(N2CCOCC2)n1`, for which the Potency result was “inactive”.
As for `COc1ccc2[nH]cc(CCNc3nc(-c4cccc(NS(C)(=O)=O)c4)nc4ccccc34)c2c1`, the Potency entry was “inactive”.
Same read-out and setting: with `CCCOC(=O)C1=C(C)NC2=C(C(=O)C(C(=O)OC)C(C)C2)C1c1ccc(N(C)C)cc1` (stereo not drawn) the entry was “inactive”; with `CCC[C@@H]1C[C@@]1(CCC)[C@@H](NC(=O)c1ccccc1)c1ccc(C(=O)OC)cc1`, “inactive”.
As for `COC1[C@H](OC(N)=O)C(O)[C@H](Oc2ccc3c(O)c(NC(=O)c4ccc(O)c(CC=C(C)C)c4)c(=O)oc3c2C)OC1(C)C` (stereo partly drawn), the Potency result was “inactive”.
As to `Cc1cc(OCC(=O)O)c(Cl)cc1Cl`, the activity, negative = inhibition was -16.5% [at 11.5 µM] (inactive).
As for `C[C@@H]1/C=C\CC(=O)OC[C@H]2O[C@@H](C=C[C@@H]2O)[C@H](C)/C=C\CC(=O)OC[C@H]2O[C@H]1C=C[C@@H]2O`, the activity, negative = inhibition was 20.6% [at 11.5 µM] (inactive).
Regarding `O=C(CN1CCN(C2CCCCC2)CC1)Nc1ccccc1N1CCCCC1`, the Potency was 25.1 µM (active).
Regarding `COc1ccc(C[C@H](N)C(=O)N[C@@H]2[C@H](O)[C@H](n3cnc4c(N(C)C)ncnc43)O[C@@H]2CO)cc1`, the Potency entry is “inactive”.
On to `O=C(c1cnccn1)N1CCC2(CCCN(Cc3ccccc3)C2)CC1`, for which the Potency result was “inactive”.
Consider `C/C(=C\C(=O)c1cccnc1)Nc1ccc(C)c(C)c1`, for which the Potency result is “inactive”.
On to `S=c1c2[nH]cnc2ncn1CCSc1ncnc2nc[nH]c12`, for which the activity, negative = inhibition was -0.588% [at 11.5 µM] (inactive).
As for `C=CCOC(=O)C(C(C)=O)C(NC(=O)OC)c1ccccc1` (stereo not drawn), the activity, negative = inhibition was 29.5% [at 11.5 µM] (inactive).
In the case of `Cc1ccc(/C(=C/CN2CCCC2)c2ccccn2)cc1`, the Potency entry is “inactive”.
Still for that read-out and setting: with `COC(=O)[C@@H]1C[C@@]2(O)[C@H](O)[C@H](O)[C@H](O)C[C@H]2N1CC1CCCCC1` the entry was “inactive”; with `CC1(C)SC2C(NC(=O)COc3ccccc3)C(=O)N2C1C(=O)O` (stereo not drawn), “inactive”.
As to `CO[C@H]1COC(=O)C/C=C\[C@H](C)COC(=O)[C@@H](OCc2ccccc2)/C=C\[C@@H]1C`, the activity, negative = inhibition is 0.999% [at 11.5 µM] (inactive).
Regarding `CC1(C)C=CC(=O)[C@]2(C)C1CC(=O)[C@]1(C)C2CC[C@@]2(C)C(c3ccoc3)OC(=O)C3OC321` (stereo partly drawn), the Potency result is “inactive”.
`CC(C)[C@H]1CC[C@@H](C)C[C@H]1O`: the Potency result is “inactive”.
Consider `O=C(NCCCN1CCN(C2CCCCC2)CC1)Nc1ccccc1C(F)(F)F`, for which the Potency result was “inactive”.
Turning to `COC(=O)[C@H]1[C@H]2C[C@H]3c4[nH]c5ccccc5c4CCN3C[C@@H]2CC[C@@H]1O`, the Potency entry is “inactive”.
For `CN1CC(=O)N=C1N`, the Potency result is “inactive”.
The same measure, in the same setting: for `C/C=C(/C)C(=O)OC1Cc2c(ccc3ccc(=O)oc23)OC1(C)C` (stereo not drawn) the value was “inactive”; for `COC(=O)C1=C(C)NC2=C(C(=O)c3ccccc32)C1c1ccc(-c2ccc(C(=O)O)cc2)o1` (stereo not drawn), 25.1 µM (active).
On the same count and under the same terms, for `Cc1c(S(=O)(=O)O)oc2c1C(=O)C(=O)c1c-2ccc2c1CCCC2(C)C` the value was “inactive”; for `CC/C=C/C/C=C/C/C=C/CCCCCCCC(=O)OCC`, “inactive”; for `COC(=O)[C@@]1(Cc2ccccc2)[C@H]2c3cc(C(=O)N4CCCC4)n(Cc4ccc(C)o4)c3C[C@H]2CN1C(=O)c1ccccc1`, “inactive”.
`O=C(c1ccco1)N1CCN(c2cccc(Cl)c2)CC1`: the Potency entry was “inactive”.
As to `CC(C)CO/N=C1/C[C@@H](O)[C@@H](O)[C@@H]2[C@@H]3C(=O)N(C[C@@H]4CCCO4)C(=O)[C@H]3CC[C@@H]12`, the activity, negative = inhibition was 8.6% [at 11.5 µM] (inactive).
On to `COC(=O)[C@H]1C[C@@H]1[C@H](NC(=O)Oc1ccc(F)cc1)c1ccccc1`, for which the Potency result is “inactive”.
Regarding `Cc1ccc(OCC(=O)Nc2ccc(-c3nnc(-c4ccco4)o3)cc2)cc1`, the Potency entry was “inactive”.
Take `Cn1nnnc1SCC(=O)N1CCN(C(c2ccccc2)c2ccccc2)CC1`: the Potency result is “inactive”.
Turning to `COC(=O)[C@@H]1C[C@@]2(O)[C@H](O)[C@H](O)[C@H](O)C[C@H]2N1Cc1ccc(C(C)(C)C)cc1`, the Potency result is “inactive”.
As for `Cc1ccc(S(=O)(=O)Nc2ccc3ncccc3c2)cc1`, the Potency result was “inactive”.
With `Cc1c(C)c2c(c(C)c1O)CC[C@@](C)(CN1CCN(c3cc(N4CCCC4)nc(N4CCCC4)n3)CC1)O2`, the Potency entry was “inactive”.
Same read-out and setting: with `COc1ccccc1-c1nnc(SCC(=O)Nc2cc(C)on2)o1` the entry was “inactive”; with `Cn1cccc1C(=O)N1CCC2(CC1)CN(c1cccc(-c3ccccc3)c1)C2`, “inactive”; with `N#CC1=C(N)OC2=C(C(=O)CCC2)C1C1CC=CCC1` (stereo not drawn), “inactive”.
As for `O=C1c2ccccc2C(Nc2ccc3c(c2)OCCO3)N1Cc1ccco1` (stereo not drawn), the Potency was 25.1 µM (active).
Still for that read-out and setting: for `Nc1nc2nc(Cl)[nH]c2c(=O)[nH]1` the value was “inactive”.
On to `O=C1OC(C(O)CO)C(O)=C1O` (stereo not drawn), for which the Potency result was “inactive”.
For `CC1(C)SC2c3ccccc3C(=O)N2[C@@H]1C(=O)NCc1ccco1` (stereo partly drawn), the Potency result was “inactive”.
Take `COc1cccc(Cn2c(=O)cnc3cncnc32)c1`: the Potency result is “inactive”.
For the compound `Cc1ccnc(N2CCC(C(=O)NC3CCCCCC3)CC2)n1`, the Potency entry is “inactive”.
On the same count and under the same terms, for `CN(C)/C=N/c1cc(=O)n(C)c(=O)n1CC1CC1` the value was “inactive”.
As to `CC(=O)Oc1c2c(c3c(c1CC=C(C)C)O[C@@]14C(=CC5CC1C(C)(C)OC4(C/C=C(\C)C(=O)O)C5=O)C3=O)OC(C)(CCC=C(C)C)C=C2` (stereo partly drawn), the Potency result is “inactive”.
Take `O=C(NCc1cccs1)c1ccc2c(c1)ncn2C1CCCC1`: the Potency result is “inactive”.
Take `O=C(CSc1nnc(-c2cccnc2)n1Cc1ccco1)c1ccc(Cl)c(Cl)c1`: the Potency result is “inactive”.
With `CC1(C)OC(C(O)(c2ccccc2)c2ccccc2)C(C(O)(c2ccccc2)c2ccccc2)O1` (stereo not drawn), the activity, negative = inhibition was 31.6% [at 11.5 µM] (inactive).
On to `C=C1C([C@@]2(C)C(OC(C)=O)CC(=O)O[C@@](C)(COC(C)=O)C2CC(=O)OC)C(OC=O)C(OC(=O)C(O)C(C)CC)[C@]2(C)C(c3ccoc3)CC(=O)C12O` (stereo partly drawn), for which the Potency result is “inactive”.
For `COc1ccc(C2CC(=O)c3c(O)cc(OC4OC(COC5OC(C)C(O)C(O)C5O)C(O)C(O)C4O)cc3O2)cc1O` (stereo not drawn), the Potency entry is “inactive”.
Consider `O=C(c1ccco1)N1CCN(C(=O)C2CC(c3ccc(Cl)c(Cl)c3)=NO2)CC1` (stereo not drawn), for which the Potency was 20 µM (active).
Turning to `Cc1nc2ccccc2c(=O)n1CCCn1ccnc1`, the Potency result is “inactive”.
For `CC(=O)OCC(=O)C1CCC2C3CCC4=CC(=O)CC[C@@]4(C)C3CC[C@]12C` (stereo partly drawn), the Potency result was “inactive”.
As to `Cc1cccc(CNc2cc(-c3ccccc3Cl)ncn2)c1`, the Potency entry was “inactive”.
With `COc1ccc(OC)c(NC(=O)CSc2nc(N)c(-c3ccccc3)c(=O)[nH]2)c1`, the Potency entry was “inactive”.
For `CN(CCOc1ccc(CC2SC(=O)NC2=O)cc1)c1ccccn1` (stereo not drawn), the Potency result was “inactive”.
Regarding `Cc1ccccc1NC(=O)CNc1ccccc1N1CCCCC1`, the Potency entry was “inactive”.
`Cc1ccc2nc(CC(=O)c3ccc4ccccc4c3)c(=O)[nH]c2c1`: the activity, negative = inhibition was 3.17% [at 11.5 µM] (inactive).
Consider `CCCn1c(-c2ccc(F)cc2)nc2c(NC3CCN(Cc4ccccc4)C3)nc(C)nc21` (stereo not drawn), for which the Potency result is “inactive”.
As for `CCCOC(=O)c1[nH]c2c(c1C)C(=O)CC(c1cc(OC)c(OC)c(OC)c1)C2` (stereo not drawn), the Potency was 25.1 µM (active).
Take `CC(C)=CCC/C(C)=C/CC/C(C)=C/CC/C(C)=C/CO`: the Potency entry was “inactive”.
Still for that read-out and setting: for `Fc1ccc(-c2nnc3sc(-c4ccc5c(c4)OCO5)nn23)cc1` the value was “inactive”.
As for `c1ccc(COc2nsnc2N2CCOCC2)cc1`, the Potency is 25.1 µM (active).
